Assay results from PubChem BioAssay (Tox21).
Where “and” joins values, the source holds several entries; their conditions need not be identical. Equal values may be shown once. Inconclusive results are not listed. Calls of active or inactive are those of the source. Unless noted, the call rests on the fitted dose curve; in most records, active means well fitted curve in the direction sought with a large enough effect in the repeat runs; inconclusive means weak or mixed curves; inactive means no such curve, though single readings can be large; an effect the other way counts as inactive or inconclusive.

What was measured:
[1] = qHTS assay for small molecule agonists of the p53 signaling pathway (AID 651631; calls by dose curve; further: nearly all actives have a fitted effect of over 15% in size; further: potency means the concentration at half of the fitted maximal effect)
Summary of the method: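 Agonist mode screen using a stably integrated beta-lactamase gene under p53 response elements in HCT-116 cells. Compound exposure lasts 16 h at 37 °C; fluorescence intensity is measured following 2 h FRET substrate loading.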

[2] = qHTS assay for small molecule agonists of the p53 signaling pathway - cell viability (AID 651633; calls by dose curve; further: nearly all actives have a fitted effect of over 30% in size; further: potency means the concentration at half of the fitted maximal effect)
Summary of the method: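 p53RE-bla cells, seeded at 4,000 per well and rested 5 h at 37 C/5% CO2, received compounds in DMSO for 16 h at 37 C. CellTiter-Glo was then added, and luminescence was read after 30 min at room temperature to gauge cytotoxicity.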

[3] = qHTS assay for small molecule disruptors of the mitochondrial membrane potential - cell viability (AID 720634; calls by dose curve; further: nearly all actives have a fitted effect of over 20% in size; further: potency means the concentration at half of the fitted maximal effect)
Summary of the method: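 Viability of HepG2 cells is scored from ATP content by luminescence; cells are exposed to compound for 1 hr at 37 C and 5% CO2, then dosed with m-MPI dye before the CellTiter-Glo reagent.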

[4] = qHTS assay for small molecule disruptors of the mitochondrial membrane potential (AID 720635); further: potency means the concentration at half of the fitted maximal effect
Summary of the method: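 HepG2 cells (2,000/well) attached overnight at 37C, then took compound for 1 hr at 37C, 5% CO2. Mito-MPS dye was added for 30 min; fluorescence was read at 490/535 nm (monomers) and 540/590 nm (aggregates).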

[5] = qHTS assay to test for compound auto fluorescence at 590 nm (red) in HepG2 cells (AID 720674)
Summary of the method: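 Compound auto-fluorescence is scored relative to Rose Bengal sodium, measured at 540/590 nm in live HepG2 cultures after 1 hr compound contact (37 C, 5% CO2).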

[6] = qHTS assay to test for compound auto fluorescence at 535 nm (green) in HepG2 cells (AID 720675)
[7] = qHTS assay to test for compound auto fluorescence at 460 nm (blue) in HEK293 cells (AID 720678)
Summary of the method: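 Measured: blue fluorescence (Ex 405/Em 460 nm) of compound-treated HEK293 cells, incubated overnight at 37C with 5% CO2 and scaled to triamterene equivalents.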

[8] = qHTS assay to test for compound auto fluorescence at 590 nm (red) in HEK293 cells (AID 720679)
Summary of the method: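 Using HEK293 cells at 2,000 per well, the screen added 23 nL of each compound after cell attachment and incubated overnight (37C, 5% CO2). The plate reader then captured red-label fluorescence, Ex/Em 540/590nm.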

[9] = qHTS assay to test for compound auto fluorescence at 535 nm (green) in HEK293 cells (AID 720680)
[10] = qHTS assay to test for compound auto fluorescence at 460 nm (blue) in HEK293 cell free culture (AID 720681)
Summary of the method: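 Test compounds were pinned into cell-free culture medium (DMEM with 10% FBS) and fluorescence was read directly at Ex/Em 405/460 nm. Signals were expressed as fluorescence equivalents of triamterene, with DMSO vehicle as control.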

[11] = qHTS assay to test for compound auto fluorescence at 535 nm (green) in HEK293 cell free culture (AID 720682)
Summary of the method: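 No cells present: wells hold DMEM supplemented with 10% FBS, into which compound or vehicle is pinned. Green emission is then recorded (485 nm excitation, 535 nm emission) and scaled to fluorescein.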

[12] = qHTS assay to test for compound auto fluorescence at 590 nm (red) in HEK293 cell free culture (AID 720683)
Summary of the method: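 Tox21 10K library compounds were pinned into cell-free DMEM with 10% FBS and fluorescence was read at excitation 540 nm. Activity is expressed as Rose Bengal sodium equivalency.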

[13] = qHTS assay to test for compound auto fluorescence at 590 nm (red) in HepG2 cell free culture (AID 720684)
Summary of the method: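 Ex 540 / Em 590 nm read of compound in cell-free MEM (10% FBS). Rose Bengal sodium reference.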

[14] = qHTS assay to test for compound auto fluorescence at 460 nm (blue) in HepG2 cell free culture (AID 720685)
Summary of the method: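 Cell-free plates of MEM plus 10% FBS received 23 nL compound or DMSO vehicle; blue-channel (405/460 nm) intensity scored against triamterene as reference fluorophore.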

[15] = qHTS assay to test for compound auto fluorescence at 535 nm (green) in HepG2 cell free culture (AID 720686)
[16] = target: Glucocorticoid receptor (Homo sapiens) (UniProt P04150); experiment: qHTS assay to identify small molecule agonists of the glucocorticoid receptor (GR) signaling pathway (AID 720691; active means well fitted activation curve with a large enough effect in the signal ratio in the repeat runs, not every such curve was filed as active; the % refers to the signal ratio)
Glucocorticoid receptor (Homo sapiens), sequence (P04150 whole entry, looked up): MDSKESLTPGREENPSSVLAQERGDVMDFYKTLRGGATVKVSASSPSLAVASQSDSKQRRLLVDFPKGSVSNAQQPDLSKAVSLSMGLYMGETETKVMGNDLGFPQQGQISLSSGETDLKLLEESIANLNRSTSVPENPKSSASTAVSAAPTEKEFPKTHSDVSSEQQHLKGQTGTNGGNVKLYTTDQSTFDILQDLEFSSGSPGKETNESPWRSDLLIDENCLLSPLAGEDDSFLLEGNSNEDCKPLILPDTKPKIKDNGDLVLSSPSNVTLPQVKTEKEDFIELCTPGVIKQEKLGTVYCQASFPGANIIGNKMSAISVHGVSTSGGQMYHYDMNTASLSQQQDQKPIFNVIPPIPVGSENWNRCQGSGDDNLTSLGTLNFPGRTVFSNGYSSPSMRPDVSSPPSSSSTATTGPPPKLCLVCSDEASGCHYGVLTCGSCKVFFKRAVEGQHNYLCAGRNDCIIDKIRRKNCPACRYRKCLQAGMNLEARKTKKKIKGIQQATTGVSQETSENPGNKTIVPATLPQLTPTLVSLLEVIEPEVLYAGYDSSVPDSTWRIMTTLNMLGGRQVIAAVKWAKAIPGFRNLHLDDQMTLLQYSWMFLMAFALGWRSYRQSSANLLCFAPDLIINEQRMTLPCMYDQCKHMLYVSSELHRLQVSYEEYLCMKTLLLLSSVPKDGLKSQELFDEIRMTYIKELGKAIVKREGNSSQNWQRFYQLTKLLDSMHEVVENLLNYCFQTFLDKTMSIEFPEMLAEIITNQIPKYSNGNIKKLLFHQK
Summary of the method: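 Compounds in DMSO, alongside positive controls, were added to GR-bla HeLa reporter cells and incubated 18 h at 37 C; GRE-driven beta-lactamase was detected by fluorescence after 2 h with FRET substrate at room temperature.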

[17] = target: Glucocorticoid receptor (Homo sapiens) (UniProt P04150); experiment: qHTS assay to identify small molecule antagonists of the glucocorticoid receptor (GR) signaling pathway (AID 720692; active means well fitted inhibition curve with a large enough effect in the signal ratio in the repeat runs, not every such curve was filed as active; the % refers to the signal ratio; further: potency means the concentration at half of the fitted maximal effect)
Summary of the method: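 In a 1536-well cell format, compounds were added 4 h after seeding GR-bla HeLa cells, together with dexamethasone at 5 nM final; reporter activity was measured by FRET-substrate fluorescence following 18 h at 37 C.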

[18] = qHTS assay for small molecules that induce genotoxicity in human embryonic kidney cells expressing luciferase-tagged ATAD5 - cell viability (AID 651634; calls by dose curve; further: nearly all actives have a fitted effect of over 25% in size; further: potency means the concentration at half of the fitted maximal effect)
Summary of the method: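 Here HEK293T cells with the ATAD5 luciferase reporter are incubated with test compounds for 15.5 hr, and cytotoxicity is then gauged by measuring protease activity in live cells using fluorescence.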

[19] = qHTS assay to test for compound auto fluorescence at 460 nm (blue) in HepG2 cells (AID 720687)
Summary of the method: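 Cells (2,000/well in MEM with 10% FBS) attached overnight at 37 C, then were exposed to compound or DMSO for 1 hr at 37 C, 5% CO2. Fluorescence read at Ex/Em 405/460 nm, expressed as triamterene-equivalent signal.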

[20] = qHTS assay for small molecules that induce genotoxicity in human embryonic kidney cells expressing luciferase-tagged ATAD5 (AID 651632); further: nearly all actives have a fitted effect of over 15% in size; further: potency means the concentration at half of the fitted maximal effect
Summary of the method: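 DMSO vehicle served as the control. HEK293T reporter cells, 16 hr at 37C, then 30 min Amplite at room temperature; ATAD5 induction is measured as luciferase activity.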

Measured: Potency

CC(C)CCCCCCCOC(=O)c1ccccc1C(=O)OCCCCCCCC(C)C
not listed: [18] | [19] | [20]
inactive: all other assays above

O=C=NC1CCCCC1
not listed: [4] | [20]
inactive: all other assays above

CCCN(CCC)C(=O)Cc1c(-c2ccc(Cl)cc2)nc2ccc(Cl)cn12
not listed: [2] | [4] | [7] | [16] | [17] | [20]
inactive: all other assays above

CC(C)C1(C)N=C(c2ncccc2C(=O)O)NC1=O (stereo not given)
not listed: [2] | [4] | [7] | [18]
inactive: all other assays above

O=C([O-])c1ccccn1.O=C([O-])c1ccccn1.O=C([O-])c1ccccn1.[Cr+3]
not listed: [2] | [7] | [17] | [20]
inactive: all other assays above

CC(O)CN1CCN(CC(=O)[O-])CCN(CC(=O)[O-])CCN(CC(=O)[O-])CC1.[Gd+3] (stereo not given)
not listed: [13] | [15] | [19] | [20]
inactive: all other assays above

O=C(CCl)CCl
active: [1] 24.3 µM | [17] 43.6 µM
not listed: [2] | [3] | [4] | [7] | [14] | [18] | [20]
inactive: all other assays above

COC1CC(=C(c2cccs2)c2cccs2)C[N+](C)(C)C1 (stereo not given)
not listed: [20]
inactive: all other assays above

CCCCCCCCCCCCCCCl
not listed: [2] | [15] | [18]
inactive: all other assays above

Clc1ccc2ccccc2c1
not listed: [2] | [7] | [13]
inactive: all other assays above

NCCc1cc(O)c(O)cc1O
not listed: [1] | [14]
inactive: all other assays above

O=C(O)C(F)(F)C(F)(F)C(F)(F)C(F)(F)C(F)(F)F
not listed: [1] | [4] | [10] | [15]
inactive: all other assays above

CCOC(=O)NC(O)C(Cl)(Cl)Cl (stereo not given)
not listed: [1] | [7] | [16] | [17]
inactive: all other assays above

Clc1ccccc1
not listed: [1] | [13]
inactive: all other assays above

COc1ccccc1N1CCNCC1
not listed: [1] | [7]
inactive: all other assays above

CC(C)(C)c1ccc(CCOc2ncnc3ccccc23)cc1
not listed: [1] | [16] | [17]
inactive: all other assays above

O=CC=O
not listed: [1] | [7] | [10]
inactive: all other assays above

CCCC1CCCCN1 (stereo not given)
not listed: [1] | [10] | [16] | [17]
inactive: all other assays above

CN(C)c1ccc(N=O)cc1
active: [20] 21.8 µM and 68.6 µM | [2] 21.8 µM | [18] 61.3 µM and 54.5 µM | [3] 17.3 µM and 48.6 µM | [17] 38.9 µM
not listed: [1] | [4]
inactive: all other assays above

ClCc1ccccc1Cl
not listed: [1] | [4] | [13] | [14]
inactive: all other assays above

Cc1cccc(C)c1NC1=NCCCS1
not listed: [1] | [4] | [16] | [17]
inactive: all other assays above

O=C(NC(=O)c1cc(F)c(F)cc1Cl)Nc1cc(F)ccc1N1CCC(C(=O)O)CC1
not listed: [1] | [4] | [17]
inactive: all other assays above

C=CCSSCC=C
not listed: [1] | [10] | [16] | [17]
inactive: all other assays above

CCCN(CCC)c1c([N+](=O)[O-])cc(C(C)C)cc1[N+](=O)[O-]
active: [4] 12.2 µM
not listed: [1] | [10] | [13] | [16] | [17]
inactive: all other assays above

O=C(O)COc1cc(Cl)c(Cl)cc1Cl
not listed: [1] | [4] | [14] | [19]
inactive: all other assays above

CCC1(C2=NCCN2)Cc2ccccc2O1 (stereo not given)
not listed: [1] | [16] | [17]
inactive: all other assays above

CNC(=O)Oc1cccc(N=CN(C)C)c1
not listed: [1] | [7] | [10] | [16] | [17]
inactive: all other assays above
